Laboratory results reported in PubChem BioAssay (Tox21).
“And” between values parts separate entries of the source, which are not always exact repeats. Identical values can stand only once. Inconclusive results are not listed. The source made the active and inactive calls. Unless noted, calls come from the whole dose curve; as a rule, active = well fitted curve in the direction sought with a large enough effect in the repeat runs; inconclusive = weak or mixed curves; inactive = no such curve, though single readings can be large; an effect the other way counts as inactive or inconclusive.

Assays:
[1] = qHTS assay to identify small molecule agonists of the peroxisome proliferator-activated receptor delta (PPARd) signaling pathway - cell viability counter screen (AID 743211); note: nearly all actives have a fitted effect of over 55% in size
Procedure, shortened: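 Luminescent ATP viability assay (CellTiter-Glo, 30 min RT) in UAS-bla HEK293H cells carrying the PPAR delta reporter construct, 3000 cells/well, after a 17 h compound treatment at 37 C.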

[2] = target: Peroxisome proliferator-activated receptor delta (Homo sapiens) (UniProt Q03181); assay: qHTS assay to identify small molecule agonists of the peroxisome proliferator-activated receptor delta (PPARd) signaling pathway (AID 743212; calls by dose curve)
Sequence of Peroxisome proliferator-activated receptor delta (Homo sapiens) (Q03181 whole entry, looked up): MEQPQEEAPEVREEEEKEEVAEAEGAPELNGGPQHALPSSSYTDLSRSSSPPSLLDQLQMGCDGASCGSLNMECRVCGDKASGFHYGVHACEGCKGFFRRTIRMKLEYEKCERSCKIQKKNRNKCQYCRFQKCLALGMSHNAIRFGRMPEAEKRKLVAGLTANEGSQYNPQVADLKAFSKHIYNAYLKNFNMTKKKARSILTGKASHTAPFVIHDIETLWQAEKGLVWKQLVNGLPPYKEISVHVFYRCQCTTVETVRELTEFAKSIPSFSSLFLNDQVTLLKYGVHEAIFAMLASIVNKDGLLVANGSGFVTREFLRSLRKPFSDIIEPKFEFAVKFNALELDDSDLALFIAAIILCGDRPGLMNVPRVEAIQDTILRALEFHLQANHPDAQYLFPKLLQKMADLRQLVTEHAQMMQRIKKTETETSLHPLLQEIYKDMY
Procedure, shortened: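 A PPARd-bla HEK293H line with beta-lactamase under an Upstream Activator Sequence is treated with compounds at 37 C. Substrate loading for 2 h at room temperature precedes the fluorescence measurement.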

[3] = qHTS assay to identify small molecule antagonists of the peroxisome proliferator-activated receptor delta (PPARd) signaling pathway - cell viability counter screen (AID 743213); note: nearly all actives have a fitted effect of over 50% in size; note: potency is the fitted concentration of half-maximal effect
Procedure, shortened: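 Viability counter-screen, qHTS format: PPARd-bla HEK293H, L165041 300 nM final, 17 h compound exposure at 37 C, CellTiter-Glo luminescence after 30 min RT.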

[4] = target: Peroxisome proliferator-activated receptor delta (Homo sapiens) (UniProt Q03181); assay: qHTS assay to identify small molecule antagonists of the peroxisome proliferator-activated receptor delta (PPARd) signaling pathway (AID 743215; active = well fitted inhibition curve with a large enough effect in the signal ratio in the repeat runs, not every such curve was filed as active; the % refers to the signal ratio;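 note: cells stimulated with agonist L165041 at 300 nM final during compound exposure; series mostly up to about 62 µM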)
Procedure, shortened: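 PPARd UAS-bla HEK293H cells were pre-incubated 5 h at 37 C, then given test compounds in DMSO plus agonist L165041 (300 nM final). After 17 h at 37 C, beta-lactamase FRET substrate was added; fluorescence read after 2 h at room temperature.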

[5] = target: Bile acid receptor (Homo sapiens) (UniProt Q96RI1); assay: qHTS assay to identify small molecule antagonists of the farnesoid-X-receptor (FXR) signaling pathway (AID 743217; active = well fitted inhibition curve with a large enough effect in the signal ratio in the repeat runs, not every such curve was filed as active; the % refers to the signal ratio)
Sequence of Bile acid receptor (Homo sapiens) (Q96RI1 whole entry, looked up): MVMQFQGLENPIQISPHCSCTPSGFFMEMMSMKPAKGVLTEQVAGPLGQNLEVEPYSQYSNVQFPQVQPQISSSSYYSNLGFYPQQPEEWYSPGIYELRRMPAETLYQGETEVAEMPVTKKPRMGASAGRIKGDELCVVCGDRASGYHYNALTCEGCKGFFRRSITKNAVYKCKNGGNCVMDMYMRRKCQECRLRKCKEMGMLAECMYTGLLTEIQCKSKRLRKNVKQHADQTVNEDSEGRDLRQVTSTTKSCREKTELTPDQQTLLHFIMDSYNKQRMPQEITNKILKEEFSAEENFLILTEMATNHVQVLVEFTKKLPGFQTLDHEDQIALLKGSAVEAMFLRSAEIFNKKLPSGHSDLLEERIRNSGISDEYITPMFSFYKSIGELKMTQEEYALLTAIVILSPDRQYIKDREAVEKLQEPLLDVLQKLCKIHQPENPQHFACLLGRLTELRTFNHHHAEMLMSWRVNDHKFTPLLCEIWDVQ
Procedure, shortened: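 FXR-UAS-bla HEK 293T cells pre-incubated 5 h at 37 °C, then exposed to compounds with chenodeoxycholic acid (50 uM final) for 16 h at 37 °C. Beta-lactamase reporter read by LiveBLAzer B/G FRET substrate fluorescence after 2 h at room temperature.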

[6] = qHTS assay to identify small molecule agonists of the farnesoid-X-receptor (FXR) signaling pathway - cell viability counter screen (AID 743218); note: nearly all actives have a fitted effect of over 45% in size
Procedure, shortened: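 FXR-UAS-bla HEK 293T cells, plated 5 h at 37 C, were exposed to compounds for 16 h at 37 C. CellTiter-Glo was then added to the same wells as the bla readout; luminescence read after 30 min at room temperature.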

[7] = qHTS assay to identify small molecule antagonists of the farnesoid-X-receptor (FXR) signaling pathway - cell viability counter screen (AID 743221; active = well fitted cell-killing curve with a large enough effect in the repeat runs, not every such curve was filed as active; note: nearly all actives have a fitted effect of over 50% in size)
Procedure, shortened: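 In GeneBLAzer FXR-UAS-bla HEK 293T cells stimulated with 50 uM chenodeoxycholic acid (final), compounds acted for 16 h at 37 C. Viability was assessed afterwards by CellTiter-Glo luminescence.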

[8] = target: Vitamin D3 receptor (Homo sapiens) (UniProt P11473); assay: qHTS assay to identify small molecule agonists of the vitamin D receptor (VDR) signaling pathway (AID 743222; calls by dose curve)
Sequence of Vitamin D3 receptor (Homo sapiens) (P11473 whole entry, looked up): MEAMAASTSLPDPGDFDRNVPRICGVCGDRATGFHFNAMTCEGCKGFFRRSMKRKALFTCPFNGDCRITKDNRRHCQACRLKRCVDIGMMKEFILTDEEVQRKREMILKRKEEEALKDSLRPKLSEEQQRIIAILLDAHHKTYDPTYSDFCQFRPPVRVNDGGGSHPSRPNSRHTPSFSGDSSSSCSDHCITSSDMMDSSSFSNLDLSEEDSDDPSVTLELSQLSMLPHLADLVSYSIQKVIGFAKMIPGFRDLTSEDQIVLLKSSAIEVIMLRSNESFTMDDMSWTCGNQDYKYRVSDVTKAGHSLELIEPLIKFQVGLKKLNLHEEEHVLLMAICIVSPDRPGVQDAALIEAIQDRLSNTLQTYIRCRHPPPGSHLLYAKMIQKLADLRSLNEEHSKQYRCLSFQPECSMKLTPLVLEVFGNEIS
Procedure, shortened: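 VDR-bla cells were plated 4 h at 37C/5% CO2, then exposed to compounds in DMSO for 16 h. After LiveBLAzer B/G FRET substrate addition and 2 h at room temperature, beta-lactamase reporter fluorescence was read.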

[9] = target: Vitamin D3 receptor (Homo sapiens) (UniProt P11473); assay: qHTS assay to identify small molecule antagonists of the vitamin D receptor (VDR) signaling pathway (AID 743223; active = well fitted inhibition curve with a large enough effect in the signal ratio in the repeat runs, not every such curve was filed as active; the % refers to the signal ratio)
Procedure, shortened: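 Agonist 1alpha,25-dihydroxyvitamin D3 (3 nM in well) was added with each compound to VDR-bla cells preincubated 4 h. Cells stood 16 h at 37C, then FRET substrate 2 h at room temperature; fluorescence intensity recorded.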

[10] = qHTS assay to identify small molecule agonists of the vitamin D receptor (VDR) signaling pathway - cell viability counter screen (AID 743224); note: series mostly up to about 63 µM; nearly all actives have a fitted effect of over 50% in size
Procedure, shortened: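 VDR-bla cells were preincubated 4 h at 37C/5% CO2, then exposed to compounds for 16 h. After the 2 h room-temperature bla FRET read, CellTiter-Glo was added to the same wells and luminescence read after 30 min.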

[11] = qHTS assay to identify small molecule antagonists of the vitamin D receptor (VDR) signaling pathway - cell viability counter screen (AID 743225); note: nearly all actives have a fitted effect of over 50% in size
Procedure, shortened: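 Luminescent cell viability (CellTiter-Glo) in VDR-bla HEK 293T cells after 16 h compound exposure at 37C in the presence of 3 nM final 1-alpha,25-dihydroxy vitamin D3.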

[12] = qHTS assay to identify small molecule agonists of the NFkB signaling pathway - cell viability counter screen (AID 1159515; calls by dose curve; note: series mostly up to about 61 µM; nearly all actives have a fitted effect of over 55% in size)
Procedure, shortened: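 NFkB-bla ME-180 cells, 2,000/well, were plated overnight at 37 C, 5% CO2, then exposed to compounds in DMSO for 5 hr. After the bla FRET read, CellTiter-Glo was added to the same wells; luminescence was read after 30 min at room temperature.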

[13] = qHTS assay to identify small molecule agonists of the endoplasmic reticulum stress response signaling pathway (AID 1159516; active = well fitted activation curve with a large enough effect in the signal ratio in the repeat runs, not every such curve was filed as active; the % refers to the signal ratio)
Procedure, shortened: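 CellSensor ESRE-bla HeLa cells, carrying a beta-lactamase reporter driven by the ER stress response element, were plated overnight and exposed to compounds for 5 hr at 37 C. Reporter activity was read as FRET substrate fluorescence after 2 hr at room temperature.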

[14] = qHTS assay to identify small molecule agonists of the endoplasmic reticulum stress response signaling pathway - cell viability counter screen (AID 1159517; calls by dose curve)
Procedure, shortened: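 CellTiter-Glo was added to wells already read for beta-lactamase FRET, and luminescence was recorded 30 min later. Cells: ESRE-bla HeLa, 1,500 per well, compound exposure 5 hr at 37 C.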

[15] = qHTS assay to identify small molecule antagonists of the retinoid-related orphan receptor gamma (ROR-gamma) signaling pathway - cell viability counter screen (AID 1159520); note: nearly all actives have a fitted effect of over 50% in size
Procedure, shortened: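 Tet-on ROR gamma CHO cells (1,000/well) were plated 4 hr, given compounds in DMSO for 2 hr at 37 C, then induced with 1 uM final doxycycline for 16 hr. Viability was read as ATP by CellTiter-Glo luminescence after 30 min.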

[16] = qHTS assay to identify small molecule agonists of the AP-1 signaling pathway - cell viability counter screen (AID 1159525; calls by dose curve; note: nearly all actives have a fitted effect of over 55% in size)
Procedure, shortened: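 ME-180 AP-1-bla, 2500 cells/well, Opti-MEM + 0.5% dialyzed FBS; overnight 37 °C; cpd 15-pt titration, 5 h 37 °C; CellTiter-Glo 30 min RT; luminescence read; normalised to TOAB and DMSO controls.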

[17] = qHTS assay to identify small molecule agonists of the AP-1 signaling pathway (AID 1159526; calls by dose curve)
[18] = target: Retinoic acid receptor RXR-alpha (Homo sapiens) (UniProt P19793); assay: qHTS assay to identify small molecule agonists of the RXR signaling pathway (AID 1159527; calls by dose curve; note: nearly all actives have a fitted effect of over 35% in size)
Sequence of Retinoic acid receptor RXR-alpha (Homo sapiens) (P19793 whole entry, looked up): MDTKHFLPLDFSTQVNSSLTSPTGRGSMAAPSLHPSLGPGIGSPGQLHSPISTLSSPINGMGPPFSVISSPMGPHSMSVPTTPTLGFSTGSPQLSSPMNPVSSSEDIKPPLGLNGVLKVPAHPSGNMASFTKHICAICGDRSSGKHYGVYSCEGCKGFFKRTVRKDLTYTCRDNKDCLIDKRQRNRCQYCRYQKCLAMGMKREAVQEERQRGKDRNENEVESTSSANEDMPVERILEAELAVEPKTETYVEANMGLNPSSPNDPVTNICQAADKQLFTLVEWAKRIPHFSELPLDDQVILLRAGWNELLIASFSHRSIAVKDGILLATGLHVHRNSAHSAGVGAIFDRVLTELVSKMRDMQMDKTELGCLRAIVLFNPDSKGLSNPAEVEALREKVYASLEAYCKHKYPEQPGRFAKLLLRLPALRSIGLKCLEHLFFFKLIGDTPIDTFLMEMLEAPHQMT
Procedure, shortened: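 Beta-lactamase reporter assay, agonist format. Engineered HEK 293T line, charcoal-stripped FBS at 2%, overnight (16 hr) exposure, fluorescence at 460 and 530 nm after 405 nm excitation.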

[19] = target: Nuclear receptor ROR-gamma (Homo sapiens) (UniProt P51449); assay: qHTS assay to identify small molecule antagonists of the retinoid-related orphan receptor gamma (ROR-gamma) signaling pathway (AID 1159521; note: nearly all actives have a fitted effect of over 50% in size; note: potency is the fitted concentration of half-maximal effect)
Procedure, shortened: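 CHO cells expressing RORγ under a TET-on promoter, luciferase under RORE control. Dox 1 uM final, 16 h; compounds added 2 h prior. Luminescence decrease measured.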

[20] = target: Bile acid receptor (Homo sapiens) (UniProt Q96RI1); assay: qHTS assay to identify small molecule agonists of the farnesoid-X-receptor (FXR) signaling pathway (AID 743220; active = well fitted activation curve with a large enough effect in the signal ratio in the repeat runs, not every such curve was filed as active; the % refers to the signal ratio)
Procedure, shortened: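 Beta-lactamase reporter under UAS control in GeneBLAzer FXR HEK 293T cells (5000/well) measured with LiveBLAzer FRET substrate after 2 h at room temperature. Compound exposure lasted 16 h at 37C.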

Measured: Potency

C#CC(O)(C=CCl)CC (centres undefined)
not listed: [19] | [20]
inactive: all other assays above

CC(C)CCCCCCCOC(=O)c1ccccc1C(=O)OCCCCCCCC(C)C
not listed: [2] | [4] | [6] | [8] | [11] | [18] | [20]
inactive: all other assays above

O=C(N[C@H]1CN2CCC1CC2)c1ccc2c(c1)OCCO2
not listed: [1] | [4] | [5] | [8] | [18] | [20]
inactive: all other assays above

O=C(NCNC(=O)NC1C(=O)NC(=O)N1CO)NC1C(=O)NC(=O)N1CO (centres undefined)
not listed: [4] | [6] | [8] | [9] | [10] | [18] | [20]
inactive: all other assays above

Cc1cccc(C)c1NC1=NCCCS1
not listed: [5] | [19] | [20]
inactive: all other assays above

Cc1cnc(C2=NC(C)(C(C)C)C(=O)N2)c(C(=O)O)c1 (centres undefined)
not listed: [1] | [5] | [18] | [20]
inactive: all other assays above

CCOC(C(=O)OCCN(C)C)(c1ccccc1)c1ccccc1
not listed: [1] | [2] | [4] | [10] | [18]
inactive: all other assays above

CN[C@@H](C)[C@H](O)c1ccccc1
not listed: [1] | [6] | [10] | [18] | [20]
inactive: all other assays above

Cc1nc(N(C)C)nc(OC(=O)N(C)C)c1C
not listed: [1] | [8] | [18]
inactive: all other assays above

CN(C)C(=O)Nc1cccc(OC(=O)NC(C)(C)C)c1
not listed: [5] | [9] | [18] | [20]
inactive: all other assays above

C[Si](Cn1cncn1)(c1ccc(F)cc1)c1ccc(F)cc1
inactive: [1] | [2] | [20] | [12] | [13] | [14] | [15] | [16] | [17]
active: [3] 38.9 µM | [19] 31.6 µM and 43.3 µM

CCCSP(=S)(OCC)Oc1ccc(SC)cc1 (centres undefined)
not listed: [4] | [8] | [10] | [18] | [20]
inactive: all other assays above

Nc1ccccc1C(=O)OCCc1ccccc1
not listed: [2] | [4] | [5] | [6] | [18] | [20]
inactive: all other assays above
